What follows are molecules tested on T1, ARK5. Settings: concentration: 1 μM, replicates: in singlicate; n = 1.
T1 construct: gene NUAK1
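Also: KINOMEscan kinase panel screen.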

Compound	%Inh
Cc1ccc(C)c(NC(=O)NCCNc2ccnc(Nc3ccc(F)cc3)n2)c1 [GSK1379878]	0%
Cn1ccc2ncnc(Nc3ccc(Oc4cccc(Cl)c4)c(Cl)c3)c21	22%
CCC(CC)(CC)n1cnc2c(N)ncnc21 [SKF-97620]	0%
COc1ccc(NC(=O)c2ccc(-c3cc(-c4nnc(C)o4)ccc3C)cc2)cc1 [GW595885]	0%
CN1CCC(n2cnc(-c3ccc(F)cc3)c2-c2ccnc(NC3CCNCC3)n2)CC1 [SB-229482]	0%
Cn1ccc2ncnc(Oc3ccc(NC(=O)Nc4cccnc4)c(Cl)c3)c21	3%
CC(=O)Nc1n[nH]c2ncc(-c3ccccc3)cc12 [SB-548492]	0%
CS(=O)(=O)CCNCc1nc(-c2ccc3ncnc(Nc4ccc(OCc5cccc(F)c5)c(Cl)c4)c3c2)cs1.Cl [GW583340]	11%
O=C(Nc1ccccc1F)NC1CCN(c2ccnc(Nc3ccc(F)cc3)n2)C1 (stereo not drawn) [GSK1379722]	12%
Cc1cccc(-c2nc(Nc3ccc4[nH]nnc4c3)c3ccccc3n2)n1 [GW867587]	0%
Clc1cccc(-c2nc(Nc3ccncc3)c3ccccc3n2)c1 [GW873004]	0%
CCCc1ccc(S(=O)(=O)NC2CCN(c3ccnc(Nc4ccc(OC)cc4)n3)C2)cc1 (stereo not drawn) [GSK1379737]	0%
CCc1nc(-c2cccc(N(C)S(=O)(=O)c3ccccc3)c2)c(-c2ccnc(Nc3ccc(N4CCN(C(C)=O)CC4)nc3)n2)s1 [GSK1645895]	16%
Nc1n[nH]c2nnc(-c3ccccc3)cc12 [SB-517389]	1%
O=C(Nc1n[nH]c2nc(-c3ccco3)c(Br)cc12)c1ccc(CN2CCCC2)cc1.O=C(O)[C@H](O)[C@@H](O)C(=O)O [SB-742352]	0%
CC(C)(C)OC(=O)NC1CCCN(c2cc(-c3ccc4c(N)n[nH]c4c3)nc(N)n2)C1 (stereo not drawn) [GSK2286096]	19%
FC(F)(F)c1cc(Nc2nccc(-c3c(-c4ccc(Cl)cc4)nn4ncccc34)n2)ccc1Cl [GW829351]	0%
O=C(Nc1ccccc1)Nc1ccc(Oc2ccc3nccn3n2)cc1	0%
COc1ccc(-c2oc3ncnc(N)c3c2-c2ccc(OC)cc2)cc1 [SB-589132]	13%
OCCOCCn1ccc2ncnc(Nc3ccc(Oc4cccc(Cl)c4)c(Cl)c3)c21	0%
CNc1nccc(-c2c(-c3ccc(F)cc3)ncn2CCCN2CCOCC2)n1 [SB-222516]	0%
NC(=O)c1sc(-n2cnc3ccccc32)cc1OCc1ccccc1F [GSK1024306]	31%

These molecules were tested on T2, ASK1. Settings: concentration: 1 μM, replicates: in singlicate; n = 1.
T2 construct: gene MAP3K5

Compound	%Inh
Fc1cccc(COc2ccc(Nc3ncnc4cc[nH]c34)cc2Cl)c1	11%
COc1cc2ncnc(Nc3ccc(OCc4ccccc4Br)c(Cl)c3)c2cc1OC.Cl [GI261590]	10%
CCn1c(-c2ccncc2)nc2cnccc21 [SB-735216]	0%
FC(F)(F)c1ccc(-c2nn3ncccc3c2-c2ccnc(Nc3cccc(C(F)(F)F)c3)n2)cc1 [GW828205]	0%
CNc1nccc(-c2c(-c3ccc(F)cc3)ncn2C2CCN(C)CC2)n1 [SB-222903]	0%
Cl.c1ccc(Cn2ncc3cc(Nc4ncnc5ccccc45)ccc32)cc1 [GW273749]	0%
Cc1ccc(NC(=O)c2cccc(C#N)c2)cc1-c1ccc(C(=O)Nc2ccncc2)cc1 [GSK1398463]	3%
COC(=O)c1c(-c2ccccc2)c2cc(Cl)ccc2c(=O)n1Cc1ccc(S(C)(=O)=O)cc1	6%
COc1ccc(Nc2nccc(N3CCC(NC(=O)Nc4ccc5c(c4)OCO5)C3)n2)cc1 (stereo not drawn) [GSK1379745]	9%
COc1ccc(Nc2nccc(N3CCC(NC(=O)c4cccc(NC(C)=O)c4)C3)n2)cc1 (stereo not drawn) [GSK1379732]	0%
Cl.Cn1ccc(-c2cccc(Nc3ccnc4cc(-c5nccs5)ccc34)c2)n1 [GW525701]	9%
c1ccc(-c2ccc3c(-c4ccnc(Nc5ccc6c(c5)OCCO6)n4)cnn3n2)cc1 [GW818941]	7%
O=C(c1ccc(-c2cc(-c3c[nH]nc3-c3ccccn3)ccn2)cc1)N1CCCC1 [GW792479]	4%
Cc1ccc(C)c(NC(=O)NCCNc2ccnc(Nc3ccc(F)cc3)n2)c1 [GSK1379878]	0%
Cn1ccc2ncnc(Nc3ccc(Oc4cccc(Cl)c4)c(Cl)c3)c21	0%
CCC(CC)(CC)n1cnc2c(N)ncnc21 [SKF-97620]	2%
COc1ccc(NC(=O)c2ccc(-c3cc(-c4nnc(C)o4)ccc3C)cc2)cc1 [GW595885]	10%
CN1CCC(n2cnc(-c3ccc(F)cc3)c2-c2ccnc(NC3CCNCC3)n2)CC1 [SB-229482]	0%

Compound	%Inh
Cn1ccc2ncnc(Oc3ccc(NC(=O)Nc4cccnc4)c(Cl)c3)c21	5%
CC(=O)Nc1n[nH]c2ncc(-c3ccccc3)cc12 [SB-548492]	20%
CS(=O)(=O)CCNCc1nc(-c2ccc3ncnc(Nc4ccc(OCc5cccc(F)c5)c(Cl)c4)c3c2)cs1.Cl [GW583340]	11%
O=C(Nc1ccccc1F)NC1CCN(c2ccnc(Nc3ccc(F)cc3)n2)C1 (stereo not drawn) [GSK1379722]	8%
Cc1cccc(-c2nc(Nc3ccc4[nH]nnc4c3)c3ccccc3n2)n1 [GW867587]	0%
Clc1cccc(-c2nc(Nc3ccncc3)c3ccccc3n2)c1 [GW873004]	13%
CCCc1ccc(S(=O)(=O)NC2CCN(c3ccnc(Nc4ccc(OC)cc4)n3)C2)cc1 (stereo not drawn) [GSK1379737]	0%
CCc1nc(-c2cccc(N(C)S(=O)(=O)c3ccccc3)c2)c(-c2ccnc(Nc3ccc(N4CCN(C(C)=O)CC4)nc3)n2)s1 [GSK1645895]	12%
Nc1n[nH]c2nnc(-c3ccccc3)cc12 [SB-517389]	61%
O=C(Nc1n[nH]c2nc(-c3ccco3)c(Br)cc12)c1ccc(CN2CCCC2)cc1.O=C(O)[C@H](O)[C@@H](O)C(=O)O [SB-742352]	0%
CC(C)(C)OC(=O)NC1CCCN(c2cc(-c3ccc4c(N)n[nH]c4c3)nc(N)n2)C1 (stereo not drawn) [GSK2286096]	0%
FC(F)(F)c1cc(Nc2nccc(-c3c(-c4ccc(Cl)cc4)nn4ncccc34)n2)ccc1Cl [GW829351]	0%
O=C(Nc1ccccc1)Nc1ccc(Oc2ccc3nccn3n2)cc1	8%
COc1ccc(-c2oc3ncnc(N)c3c2-c2ccc(OC)cc2)cc1 [SB-589132]	11%
OCCOCCn1ccc2ncnc(Nc3ccc(Oc4cccc(Cl)c4)c(Cl)c3)c21	0%
CNc1nccc(-c2c(-c3ccc(F)cc3)ncn2CCCN2CCOCC2)n1 [SB-222516]	9%
NC(=O)c1sc(-n2cnc3ccccc32)cc1OCc1ccccc1F [GSK1024306]	0%

— PMC5540273 (PLoS ONE, 2017)
